The text below walks through data of the supplement of paper PMC10849652.

The full data set covers some 7,900 targets. This sample favours those with a hit. About 0.6% of all pairs of compound and target were hits.

Chain of UniProt P51812 (P51812 whole entry, looked up): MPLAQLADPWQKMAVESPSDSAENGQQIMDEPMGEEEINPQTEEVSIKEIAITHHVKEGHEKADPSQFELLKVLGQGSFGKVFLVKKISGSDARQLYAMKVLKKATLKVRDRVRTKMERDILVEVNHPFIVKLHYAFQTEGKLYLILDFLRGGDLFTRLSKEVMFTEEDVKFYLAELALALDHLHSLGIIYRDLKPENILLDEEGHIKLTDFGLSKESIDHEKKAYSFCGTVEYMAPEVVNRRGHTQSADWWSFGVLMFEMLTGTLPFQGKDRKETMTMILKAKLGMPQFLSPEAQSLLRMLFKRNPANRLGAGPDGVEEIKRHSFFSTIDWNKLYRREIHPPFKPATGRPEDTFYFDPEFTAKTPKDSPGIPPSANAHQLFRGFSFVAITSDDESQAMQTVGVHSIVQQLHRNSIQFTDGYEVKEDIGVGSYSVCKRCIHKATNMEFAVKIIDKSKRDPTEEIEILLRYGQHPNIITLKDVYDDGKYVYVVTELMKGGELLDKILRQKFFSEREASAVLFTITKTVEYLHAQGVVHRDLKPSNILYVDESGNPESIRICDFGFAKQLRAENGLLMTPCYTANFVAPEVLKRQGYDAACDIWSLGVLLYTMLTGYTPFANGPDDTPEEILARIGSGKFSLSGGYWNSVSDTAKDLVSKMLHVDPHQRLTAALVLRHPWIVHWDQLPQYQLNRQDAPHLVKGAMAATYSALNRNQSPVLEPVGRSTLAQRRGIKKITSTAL
Chain of UniProt Q9H4A4 (Q9H4A4 whole entry, looked up): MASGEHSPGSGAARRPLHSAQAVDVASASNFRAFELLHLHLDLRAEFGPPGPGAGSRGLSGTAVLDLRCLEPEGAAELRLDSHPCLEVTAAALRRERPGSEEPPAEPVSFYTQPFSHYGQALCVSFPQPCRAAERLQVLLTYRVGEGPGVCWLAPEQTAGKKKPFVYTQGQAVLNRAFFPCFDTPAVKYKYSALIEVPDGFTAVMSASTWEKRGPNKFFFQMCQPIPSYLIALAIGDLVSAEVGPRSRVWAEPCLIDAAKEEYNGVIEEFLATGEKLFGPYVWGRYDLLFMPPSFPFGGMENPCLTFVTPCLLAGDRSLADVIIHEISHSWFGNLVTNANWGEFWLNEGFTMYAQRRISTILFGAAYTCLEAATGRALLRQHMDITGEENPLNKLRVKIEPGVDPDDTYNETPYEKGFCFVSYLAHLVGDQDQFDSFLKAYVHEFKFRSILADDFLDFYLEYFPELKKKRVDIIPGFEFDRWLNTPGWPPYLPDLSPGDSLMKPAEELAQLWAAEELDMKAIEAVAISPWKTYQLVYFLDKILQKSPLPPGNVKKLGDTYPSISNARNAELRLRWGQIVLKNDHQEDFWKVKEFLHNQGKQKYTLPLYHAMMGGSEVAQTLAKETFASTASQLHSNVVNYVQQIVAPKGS
Chain of UniProt P41440 (P41440 whole entry, looked up): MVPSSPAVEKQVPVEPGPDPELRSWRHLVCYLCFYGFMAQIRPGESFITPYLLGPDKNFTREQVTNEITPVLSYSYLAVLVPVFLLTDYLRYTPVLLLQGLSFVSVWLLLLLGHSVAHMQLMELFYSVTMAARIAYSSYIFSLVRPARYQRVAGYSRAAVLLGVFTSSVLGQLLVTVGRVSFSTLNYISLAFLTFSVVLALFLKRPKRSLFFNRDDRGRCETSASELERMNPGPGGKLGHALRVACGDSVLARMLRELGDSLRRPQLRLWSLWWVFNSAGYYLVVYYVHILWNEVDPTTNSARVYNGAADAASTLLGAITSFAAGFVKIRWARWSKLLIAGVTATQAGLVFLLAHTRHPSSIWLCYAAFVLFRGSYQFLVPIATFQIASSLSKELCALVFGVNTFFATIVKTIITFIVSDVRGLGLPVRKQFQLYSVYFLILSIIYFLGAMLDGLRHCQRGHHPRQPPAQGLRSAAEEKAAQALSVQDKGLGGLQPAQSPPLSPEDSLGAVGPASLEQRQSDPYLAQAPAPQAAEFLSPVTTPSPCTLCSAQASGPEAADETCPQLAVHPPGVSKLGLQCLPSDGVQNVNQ
Chain of UniProt Q5PRF9 (Q5PRF9 whole entry, looked up): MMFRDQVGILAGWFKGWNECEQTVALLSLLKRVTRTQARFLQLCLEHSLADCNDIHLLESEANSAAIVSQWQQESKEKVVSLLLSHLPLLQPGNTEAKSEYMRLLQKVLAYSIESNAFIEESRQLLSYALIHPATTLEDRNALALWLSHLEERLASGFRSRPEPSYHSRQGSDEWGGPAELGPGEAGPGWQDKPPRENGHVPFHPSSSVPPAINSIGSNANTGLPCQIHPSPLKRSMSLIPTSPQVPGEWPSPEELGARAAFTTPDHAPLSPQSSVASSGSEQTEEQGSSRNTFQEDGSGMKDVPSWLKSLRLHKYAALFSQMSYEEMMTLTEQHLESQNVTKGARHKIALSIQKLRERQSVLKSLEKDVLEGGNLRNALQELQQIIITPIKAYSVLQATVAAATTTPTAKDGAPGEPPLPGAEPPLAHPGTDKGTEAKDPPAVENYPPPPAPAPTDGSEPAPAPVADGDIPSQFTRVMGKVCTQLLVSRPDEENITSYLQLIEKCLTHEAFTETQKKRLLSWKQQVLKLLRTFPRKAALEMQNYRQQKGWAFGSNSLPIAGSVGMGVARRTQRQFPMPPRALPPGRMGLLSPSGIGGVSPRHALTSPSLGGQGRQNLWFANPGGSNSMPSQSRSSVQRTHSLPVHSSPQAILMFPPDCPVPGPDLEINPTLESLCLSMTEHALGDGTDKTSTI
Chain of UniProt P35244 (P35244 whole entry, looked up): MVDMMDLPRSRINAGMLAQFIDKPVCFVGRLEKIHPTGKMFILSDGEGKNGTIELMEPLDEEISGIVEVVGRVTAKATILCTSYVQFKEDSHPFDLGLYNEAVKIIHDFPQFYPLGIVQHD
Chain of UniProt O43819 (O43819 whole entry, looked up): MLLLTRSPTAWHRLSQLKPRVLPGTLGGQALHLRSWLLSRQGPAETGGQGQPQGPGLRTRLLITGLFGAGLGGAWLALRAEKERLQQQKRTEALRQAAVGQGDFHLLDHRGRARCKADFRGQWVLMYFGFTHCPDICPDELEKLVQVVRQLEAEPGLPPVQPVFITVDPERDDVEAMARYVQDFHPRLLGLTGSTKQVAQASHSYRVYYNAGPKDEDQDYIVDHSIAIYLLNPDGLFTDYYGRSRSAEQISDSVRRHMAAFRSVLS
Chain of UniProt P04049 (P04049 whole entry, looked up): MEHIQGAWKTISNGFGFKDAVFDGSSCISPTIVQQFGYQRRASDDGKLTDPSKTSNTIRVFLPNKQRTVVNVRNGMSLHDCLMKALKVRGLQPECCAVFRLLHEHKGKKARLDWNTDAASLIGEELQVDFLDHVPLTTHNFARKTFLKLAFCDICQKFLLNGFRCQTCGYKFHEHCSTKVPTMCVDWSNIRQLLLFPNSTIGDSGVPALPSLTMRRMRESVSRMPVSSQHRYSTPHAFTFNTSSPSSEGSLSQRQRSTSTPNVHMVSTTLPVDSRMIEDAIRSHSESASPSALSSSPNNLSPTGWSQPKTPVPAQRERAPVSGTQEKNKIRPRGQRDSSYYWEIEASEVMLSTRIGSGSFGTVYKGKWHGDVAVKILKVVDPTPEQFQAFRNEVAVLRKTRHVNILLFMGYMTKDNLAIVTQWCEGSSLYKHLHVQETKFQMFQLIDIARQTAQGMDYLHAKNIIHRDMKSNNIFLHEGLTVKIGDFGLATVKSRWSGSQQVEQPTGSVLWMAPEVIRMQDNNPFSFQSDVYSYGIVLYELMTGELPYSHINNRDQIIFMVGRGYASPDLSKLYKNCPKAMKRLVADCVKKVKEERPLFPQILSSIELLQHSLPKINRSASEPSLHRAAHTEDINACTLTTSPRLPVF
Chain of UniProt Q7L099 (Q7L099 whole entry, looked up): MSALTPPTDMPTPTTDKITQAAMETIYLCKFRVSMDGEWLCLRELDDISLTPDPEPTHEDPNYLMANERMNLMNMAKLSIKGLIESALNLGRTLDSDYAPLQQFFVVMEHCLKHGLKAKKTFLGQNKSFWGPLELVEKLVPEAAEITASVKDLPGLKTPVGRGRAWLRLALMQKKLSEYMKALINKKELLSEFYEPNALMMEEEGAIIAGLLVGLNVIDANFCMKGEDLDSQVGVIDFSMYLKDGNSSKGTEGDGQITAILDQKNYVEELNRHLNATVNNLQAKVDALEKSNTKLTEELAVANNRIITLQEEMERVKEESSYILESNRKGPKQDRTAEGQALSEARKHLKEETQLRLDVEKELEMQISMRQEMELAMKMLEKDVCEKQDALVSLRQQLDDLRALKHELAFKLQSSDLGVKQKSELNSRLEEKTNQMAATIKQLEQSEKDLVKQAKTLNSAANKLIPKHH
Chain of UniProt Q9BUV8 (Q9BUV8 whole entry, looked up): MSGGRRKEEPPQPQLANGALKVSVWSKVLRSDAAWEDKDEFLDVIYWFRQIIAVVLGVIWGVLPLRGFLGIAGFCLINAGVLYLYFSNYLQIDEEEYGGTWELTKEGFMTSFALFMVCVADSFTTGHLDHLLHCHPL
Chain of UniProt Q9NRX5 (Q9NRX5 whole entry, looked up): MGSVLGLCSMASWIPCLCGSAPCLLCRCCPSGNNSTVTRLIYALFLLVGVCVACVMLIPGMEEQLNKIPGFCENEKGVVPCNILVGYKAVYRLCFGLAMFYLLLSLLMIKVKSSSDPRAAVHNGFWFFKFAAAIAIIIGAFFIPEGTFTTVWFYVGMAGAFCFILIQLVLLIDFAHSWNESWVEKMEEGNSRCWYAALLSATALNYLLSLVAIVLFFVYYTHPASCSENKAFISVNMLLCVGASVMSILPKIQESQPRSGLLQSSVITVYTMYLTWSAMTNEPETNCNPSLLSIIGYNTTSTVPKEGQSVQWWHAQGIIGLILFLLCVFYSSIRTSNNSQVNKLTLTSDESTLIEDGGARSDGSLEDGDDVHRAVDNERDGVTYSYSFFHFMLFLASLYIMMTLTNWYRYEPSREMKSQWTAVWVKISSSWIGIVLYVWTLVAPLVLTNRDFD
Chain of UniProt Q8IZQ5 (Q8IZQ5 whole entry, looked up): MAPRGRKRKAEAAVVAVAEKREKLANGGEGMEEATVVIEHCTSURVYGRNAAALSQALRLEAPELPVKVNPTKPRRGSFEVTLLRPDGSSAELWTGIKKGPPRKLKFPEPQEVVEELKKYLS

Compound in this assay: CC1=NC(=CC=C1)C2=C(N=C(N2)C(C)(C)C)C3=CC4=NC=CN=C4C=C3
Description: log2 fold change, soluble protein after heating vs DMSO (PISA); higher = thermal stabilisation; K562 cells, 10 uM, 30 min; active = over 0.2 and 3.5 SD of the protein, either way, in both replicates (recomputed). In short, it runs like this: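 For each measurement, 10 μM compound was applied for 30 min to K562 cells at 2×10^6 cells/mL. Aliquots were heated for 3 min across 48°C-58°C, pooled, and extracted in PBS with 0.5% NP-40 at 4°C; the supernatant after 21,000xg for 90 min was soluble protein. This was quantified by TMTpro 16plex LC-MS/MS with channel sums equalised, and thermal stability was reported relative to control samples from duplicates, on a log2 fold-change scale.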
As for RARS2 (UniProt Q5T160), the log2 fold change is 0.029 (inactive).

Regarding RCOR1 (UniProt Q9UKL0), the log2 fold change is 0.021 (inactive).

Take RBM48 isoform 2 (UniProt Q5RL73): the log2 fold change is -0.007 (inactive).

Turning to RPS18 (UniProt P62269), the log2 fold change is -0.061 (inactive).

For RPA3 (UniProt P35244), the log2 fold change is 0.014 (inactive).

In the case of RPS6KA3 (UniProt P51812), the log2 fold change was 0.01 (inactive).

With RHOXF2 (UniProt Q9BQY4), the log2 fold change was 0.021 (inactive).

In the case of SAMD4B (UniProt Q5PRF9), the log2 fold change was -0.054 (inactive).

RAD50, A0A494C0Y7: the log2 fold change is -0.041 (inactive).

For the target RNF167 (UniProt Q9H6Y7), the log2 fold change is 0.037 (inactive).

Take SLC19A1 (UniProt P41440): the log2 fold change was -0.023 (inactive).

Regarding SH2D1B (UniProt O14796), the log2 fold change was -0.011 (inactive).

For RHOA (UniProt P61586), the log2 fold change is 0.061 (inactive).

RNPEP (UniProt Q9H4A4): the log2 fold change is 0.023 (inactive).

As to RAB3IL1 (UniProt E9PK89), the log2 fold change was 0.061 (inactive).

For the target RDH10 (UniProt Q8IZV5), the log2 fold change was -0.055 (inactive).

Turning to RAF1 isoform 2 (UniProt P04049), the log2 fold change is -0.043 (inactive).

With RBBP6 (UniProt Q7Z6E9), the log2 fold change was 0.127 (inactive).

For ROCK1 (UniProt Q13464), the log2 fold change is -0.037 (inactive).

For RUFY1 (UniProt Q96T51), the log2 fold change is -0.035 (inactive).

Turning to SCAMP2 (UniProt H3BUB6), the log2 fold change was -0.1 (inactive).

With RAD51 (UniProt Q06609), the log2 fold change is -0.052 (inactive).

As to SERINC1 (UniProt Q9NRX5), the log2 fold change is -0.021 (inactive).

Take SCO2 (UniProt O43819): the log2 fold change was -0.003 (inactive).

SELENOH (UniProt Q8IZQ5): the log2 fold change is -0.035 (inactive).

With RPS25 (UniProt P62851), the log2 fold change is 0 (inactive).

On to RTF2 (UniProt Q9BY42), for which the log2 fold change is 0.04 (inactive).

In the case of RAB5IF isoform 5 (UniProt Q9BUV8), the log2 fold change is 0.247 (inactive).

SIK3 (UniProt H0Y4E8): the log2 fold change was -0.066 (inactive).

RPAIN isoform 8 (UniProt Q86UA6): the log2 fold change was 0.136 (inactive).

Take RUFY3 isoform 3 (UniProt Q7L099): the log2 fold change was 0.038 (inactive).

For the target RCOR3 isoform 3 (UniProt Q9P2K3), the log2 fold change is 0.012 (inactive).
